# PubChem BioAssay AID588719 (Southern Research Specialized Biocontainment Screening …, 2011)
# The campaign covered roughly 1,500 compounds. About 920 (61%) were called active. How the calls were made is not given here. So high a share suggests a set chosen from earlier hits. Some of the results follow. Potency and affinity values are given separately.
# Test: Vero 76 cell cytotoxicity, dose response, cytotoxicity control for VEEV inhibitor project (AID 588719)
# Details: Vero 76 cells viability, cytotoxicity counter-screen; series mostly up to 25 µM; viability: at the top concentration
row,Compound,viability
1,N#Cc1cccc(NC(=O)CSc2n[nH]c(=O)[nH]c2=O)c1,90.3% (inactive)
2,Cc1ccc(CN2CCCC(C(=O)c3ccc4c(c3)OCO4)C2)cc1C (stereo not drawn),87.6% (inactive)
3,O=[N+]([O-])c1cccc(C([O-])=C(C(=S)Nc2cccc3ccccc23)[n+]2ccccc2)c1,93% (inactive)
4,O=[N+]([O-])c1cccc(/C([O-])=C(/C(=S)Nc2cccc3ccccc23)[n+]2ccccc2)c1,103% (inactive)
5,COc1ccc(N2CCCC2)c(NC(=O)c2ccc([N+](=O)[O-])o2)c1,97.5% (inactive)
6,Cc1nc(N)[nH]c(=O)c1CCCNc1ccc([N+](=O)[O-])cc1,90.7% (inactive)
7,C=CCNCCCCOc1ccc(OCc2ccccc2)cc1,92.5% (inactive)
8,CCn1c(=O)c([N+](=O)[O-])c(NCc2ccc3c(c2)OCO3)c2ccccc21,86% (inactive)
9,Cc1ccc(Nc2nc(=O)c3cccnc3s2)c(Br)c1,98.6% (inactive)
10,CCN1C/C(=C\c2cc(OC)c(OC)c(OC)c2)C2=NN(c3ccccc3)C(c3cc(OC)c(OC)c(OC)c3)C2C1 (stereo not drawn),86.3% (inactive)
11,CC(C)CN1C(=O)/C(=C(/C#N)C(=O)NC2CCCCC2)c2ccccc21,85.1% (inactive)
12,Cc1ccc(SCCC(=O)Nc2nccs2)cc1,96.8% (inactive)
13,COc1ccc(C(=O)NC2CCCc3c2cnn3-c2cccc(C)c2C)o1 (stereo not drawn),74.2% (inactive)
14,Cn1c(CCN2CCCCC2)nc2cc(NC(=O)COc3ccc([N+](=O)[O-])cc3)ccc21,87.6% (inactive)
15,COc1ccc(Cl)cc1S(=O)(=O)N1CCN(C(=O)c2n[nH]c(=O)c3ccccc23)CC1,86.1% (inactive)
16,O=c1oc(C2(O)CCCCC2)cc2ccc(-c3ccc4[nH]ccc4c3)cc12,57% (inactive)
17,O=C(C=Cc1cccc(Cl)c1)c1ccccc1,94.6% (inactive)
18,Cc1cc(NC(=O)COC(=O)c2cc(S(=O)(=O)N(C)c3ccccc3)ccc2Cl)no1,92.1% (inactive)
19,Cc1cc(NC(=O)C(C)SCC(=O)N(Cc2ccccc2)c2ccccc2)no1 (stereo not drawn),80.7% (inactive)
20,O=C(O)c1cc(-c2ccc3ccccc3c2)nc2ccc(F)cc12,94.6% (inactive)
21,Cc1nc(N)ncc1Sc1ccccc1,85.3% (inactive)
22,O=C(/C=C/c1ccnc2ccccc12)c1cccs1,94.5% (inactive)
23,O=C(CSc1nc2ccc(Cl)cc2[nH]1)c1cccs1,82% (inactive)
24,CN1CCN(c2ccc(CNS(=O)(=O)c3ccccc3)cc2)CC1,91.8% (inactive)
25,COc1cccc(N2CCN(c3ccc(S(=O)(=O)N4CCN(C)CC4)cc3[N+](=O)[O-])CC2)c1,71% (inactive)
26,COc1ccc(N2CCN(CCCn3c(=S)[nH]c4ncccc4c3=O)CC2)cc1,86.2% (inactive)
27,C#CCSc1nc(=O)c2cccnc2n1-c1ccc(C)cc1,102% (inactive)
28,CCN(CC)CC(=O)Nc1ccc(/C(C)=N/NC2=NCCN2)cc1,87.9% (inactive)
